Structures can show the parent of a compound that is named as a salt. Unmarked numbers belong to inactive results.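 Rule for the calls: active = log2 fold change beyond 2 SD from the library mean after excluding viability outliers; inactive = within 2 SD.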
Target: PARP1 L713F-nLuc biosensor (HCT116) (UniProt P09874)
Assay: PARP1 L713F-nLuc/akaLuc ratio relative to DMSO control (biosensor stabilization) (fold change); higher = more PARP1 biosensor stabilization (target engagement / stabilizer), active = hit call of the paper
Conditions: stock concentration (mM; final µM = stock mM x 1): 10; 24 h

Sequence of PARP1 L713F-nLuc biosensor (HCT116) (P09874 whole entry L713F, looked up): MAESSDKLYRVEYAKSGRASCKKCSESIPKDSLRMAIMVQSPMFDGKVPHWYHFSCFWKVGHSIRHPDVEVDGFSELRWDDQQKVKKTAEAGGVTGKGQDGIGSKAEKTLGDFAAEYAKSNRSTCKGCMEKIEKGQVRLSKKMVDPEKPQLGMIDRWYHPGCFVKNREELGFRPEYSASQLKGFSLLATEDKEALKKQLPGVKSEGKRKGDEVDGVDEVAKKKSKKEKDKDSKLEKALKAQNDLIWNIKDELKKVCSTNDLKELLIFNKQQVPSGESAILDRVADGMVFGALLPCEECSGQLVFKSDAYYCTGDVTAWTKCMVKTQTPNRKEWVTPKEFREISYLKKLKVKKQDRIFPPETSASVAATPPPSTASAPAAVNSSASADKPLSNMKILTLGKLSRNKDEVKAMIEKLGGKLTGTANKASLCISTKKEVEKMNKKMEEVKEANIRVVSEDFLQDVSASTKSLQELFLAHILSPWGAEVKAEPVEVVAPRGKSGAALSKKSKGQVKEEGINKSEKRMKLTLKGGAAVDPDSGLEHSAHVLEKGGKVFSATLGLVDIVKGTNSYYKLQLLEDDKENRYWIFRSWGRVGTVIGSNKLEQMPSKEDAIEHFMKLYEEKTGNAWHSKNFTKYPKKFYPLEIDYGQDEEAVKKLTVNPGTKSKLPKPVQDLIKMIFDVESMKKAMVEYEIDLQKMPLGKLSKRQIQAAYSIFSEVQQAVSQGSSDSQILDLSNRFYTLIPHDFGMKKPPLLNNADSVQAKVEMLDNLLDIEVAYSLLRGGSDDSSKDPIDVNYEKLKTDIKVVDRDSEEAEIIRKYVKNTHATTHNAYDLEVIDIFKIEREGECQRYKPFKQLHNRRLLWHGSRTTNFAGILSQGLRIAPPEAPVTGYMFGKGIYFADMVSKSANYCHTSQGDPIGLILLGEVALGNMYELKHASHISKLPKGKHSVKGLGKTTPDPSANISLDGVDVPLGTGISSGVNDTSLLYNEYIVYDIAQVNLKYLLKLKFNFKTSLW

Row | Compound | PARP1 L713F-nLuc/akaLuc ratio
1 | COc1cc2c(NC3CCN(C)CC3)nc(N3CCCN(C)CC3)nc2cc1OCCOCCN(C)C | 1.43
2 | C[C@@H](COCCC(=O)N1CCN(c2ncc(C(F)(F)F)cn2)CC1)Nc1cn[nH]c(=O)c1C(F)(F)F | 2.09
3 | O=C(c1ccc(/C=C/c2n[nH]c3ccccc23)cc1)N1CCNCC1 | 1.3
4 | COc1nn(C)cc1Nc1nccc(-c2c[nH]c3c(NC(=O)[C@@H](C)N4CCN(C)CC4)cccc23)n1 [Golidocitinib] | 0.637
5 | Cc1cn(-c2cc(NC(=O)c3ccc(C)c(Nc4nccc(-c5cccnc5)n4)c3)cc(C(F)(F)F)c2)cn1 [Nilotinib (AMN-107)] | 0.959
6 | CO[C@@H](C(=O)N1Cc2[nH]nc(NC(=O)c3ccc(N4CCN(C)CC4)cc3)c2C1)c1ccccc1 | 0.781
7 | O=C(O)CNC(=O)C1=C(O)CCN(Cc2ccc(Oc3ccc(Cl)cc3)nc2)C1=O | 1.22
8 | NC(=O)c1ccccc1Nc1ccccc1 | 0.795
9 | C#Cc1cccc(Nc2ncnc3cc4c(cc23)OCCOCCOCCO4)c1 [Icotinib] | 0.808
10 | Nc1nc(Cl)nc2c1ncn2[C@@H]1O[C@H](CO)[C@@H](O)[C@@H]1F [Clofarabine] | 0.577
11 | C=CC(=O)Nc1cc(Nc2nccc(-c3cn(C)c4ccccc34)n2)c(OC)cc1N(C)CCN(C)C [Osimertinib (AZD9291)] | 0.371
12 | CCN(CC)Cc1cc(Nc2ccnc3cc(Cl)ccc23)ccc1O [Amodiaquine (dihydrochloride dihydrate)] | 0.819
